Reference: PubChem BioAssay AID1159580 (chemical genetic matrix, 2015)
The whole screen tested about 5,500 compounds, of which about 2,000 (36%) were called active. Not shown: some 18% with an inconclusive outcome. Cut-off read from the data, not from the text of the source: active = normalized growth mostly below about 0.91 (no sharp cut-off); inconclusive = no clear call, values can overlap the other calls; inactive = mostly above about 0.92. This is one part of the list.

Test: chemical genetic growth profiling, strain panel (AID 1159580);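 note: tested at 20 µM; growth read once vehicle control cultures reached saturation at 30 °C; 1 = growth at the plate median or of vehicle wells; lower values mean less growth of the strain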
Conditions: S. cerevisiae deletion strains, growth OD
[1] = locus YAL013W, strain DEP1, active compounds read low
[2] = locus YBR229C, strain ROT2, active compounds read low
[3] = locus YDL101C, strain DUN1, active compounds read low
[4] = locus YDR150W, strain NUM1, active compounds read low
[5] = locus YEL061C, strain CIN8, active compounds read low
[6] = locus YGR078C, strain PAC10, active compounds read low
[7] = locus YHR030C, strain SLT2, active compounds read low
[8] = locus YHR087W, strain rtc3, active compounds read low
[9] = locus YJR043C, strain POL32, active compounds read low
[10] = locus YJR075W, strain HOC1, active compounds read low
[11] = locus YLR039C, strain RIC1, active compounds read low
[12] = locus YLR058C, strain SHM2 (second series), active compounds read low
[13] = locus YLR085C, strain ARP6, active compounds read low
[14] = locus YLR262C, strain YPT6, active compounds read low
[15] = locus YML094W, strain GIM5, active compounds read low
[16] = locus YMR219W, strain ESC1, active compounds read low
[17] = locus YMR263W, strain SAP30, active compounds read low
[18] = locus YNL153C, strain GIM3, active compounds read low
[19] = locus YNL298W, strain CLA4 (second series), active compounds read low
[20] = locus YNL322C, strain KRE1, active compounds read low
[21] = locus YNR030W, strain Alg12, active compounds read low
[22] = locus YPL055C, strain LGE1, active compounds read low
[23] = locus YPL241C, strain CIN2, active compounds read low
[24] = locus YPR135W, strain CTF4, active compounds read low
[25] = locus YAR019C, strain CDC15, active compounds read low
[26] = locus YBL105C, strain PKC1, active compounds read low
[27] = locus YBR135W, strain CKS1, active compounds read low
[28] = locus YBR136W, strain MEC1, active compounds read low
[29] = locus YBR160W, strain CDC28, active compounds read low
[30] = locus YDL017W, strain CDC7, active compounds read low
[31] = locus YDL028C, strain MPS1, active compounds read low
[32] = locus YDL108W, strain KIN28, active compounds read low
[33] = locus YDL132W, strain cdc53, active compounds read low
[34] = locus YDL214C, strain PRR2, active compounds read low
[35] = locus YDR052C, strain DBF4, active compounds read low
[36] = locus YDR054C, strain cdc34, active compounds read low
[37] = locus YDR226W, strain ADK1, active compounds read low
[38] = locus YDR477W, strain SNF1, active compounds read low
[39] = locus YER123W, strain YCK3, active compounds read low
[40] = locus YER133W, strain GLC7, active compounds read low
[41] = locus YFL009W, strain cdc4, active compounds read low
[42] = locus YFR003C, strain YPI1, active compounds read low
[43] = locus YFR019W, strain FAB1, active compounds read low
[44] = locus YFR028C, strain CDC14, active compounds read low
[45] = locus YGR040W, strain KSS1, active compounds read low
[46] = locus YGR052W, strain FMP48, active compounds read low
[47] = locus YGR092W, strain DBF2, active compounds read low
[48] = locus YHR079C, strain IRE1, active compounds read low
[49] = locus YHR082C, strain KSP1, active compounds read low
[50] = locus YHR205W, strain SCH9, active compounds read low
[51] = locus YIL147C, strain SLN1, active compounds read low
[52] = locus YJL095W, strain BCK1, active compounds read low
[53] = locus YJL128C, strain PBS2, active compounds read low
[54] = locus YJL157C, strain FAR1, active compounds read low
[55] = locus YJR016C, strain ILV3, active compounds read low
[56] = locus YJR066W, strain TOR1 (second series), active compounds read low
[57] = locus YJR066W, strain TOR1, active compounds read low
[58] = locus YKL048C, strain ELM1, active compounds read low
[59] = locus YKL067W, strain YNK1, active compounds read low
[60] = locus YKL193C, strain SDS22, active compounds read low
[61] = locus YKL203C, strain TOR2, active compounds read low
[62] = locus YLR113W, strain HOG1, active compounds read low
[63] = locus YLR133W, strain CKI1, active compounds read low
[64] = locus YLR403W, strain SFP1, active compounds read low
[65] = locus YML070W, strain DAK1, active compounds read low
[66] = locus YMR001C, strain CDC5, active compounds read low
[67] = locus YMR205C, strain PFK2 (second series), active compounds read low
[68] = locus YMR277W, strain FCP1, active compounds read low
[69] = locus YNL006W, strain LST8, active compounds read low
[70] = locus YNL020C, strain ARK1, active compounds read low
[71] = locus YNL183C, strain NPR1, active compounds read low
[72] = locus YNL207W, strain RIO2, active compounds read low
[73] = locus YNL222W, strain SSU72, active compounds read low
[74] = locus YNL307C, strain MCK1 (second series), active compounds read low
[75] = locus YOL136C, strain PFK27, active compounds read low
[76] = locus YOR061W, strain CKA2, active compounds read low
[77] = locus YOR119C, strain RIO1, active compounds read low
[78] = locus YOR231W, strain MKK1, active compounds read low
[79] = locus YOR329C, strain SCD5, active compounds read low
[80] = locus YPL031C, strain PHO85, active compounds read low
[81] = locus YPL153C, strain RAD53, active compounds read low
[82] = locus YPL204W, strain HRR25, active compounds read low
[83] = locus YPL209C, strain IPL1, active compounds read low
[84] = locus YPL256C, strain CLN2, active compounds read low
[85] = locus YPR025C, strain CCL1, active compounds read low
[86] = locus YPR106W, strain ISR1, active compounds read low
[87] = locus YPR111W, strain DBF20, active compounds read low
[88] = strain NNK1, active compounds read low
[89] = strain TSCII, active compounds read low

Measured: normalized growth

CC1(C)CC(=O)c2c(S(C)(=O)=O)sc(Br)c2C1
inactive: [1] 0.951 | [2] 1.01 | [3] 0.995 | [4] 0.965 | [5] 0.988 | [6] 1.02 | locus YGR229C, strain SMI1, active compounds read low 0.981 | [7] 0.921 | [8] 1.02 | [9] 1.03 | [10] 1.03 | locus YKL190W, strain CNB1, active compounds read low 0.998 | [11] 0.91 | [12] 1.01 | [13] 0.881 | [14] 0.907 | [15] 0.977 | [16] 0.993 | [17] 0.983 | [18] 1.02 | [19] 0.98 | [20] 1 | [21] 1 | [22] 0.924 | [23] 0.954 | [24] 0.96

CC(O)(CNCc1ccc(Cl)cc1)CSc1ccccc1Cl (stereo not given)
inactive: [25] 0.977 | [26] 0.984 | [27] 0.99 | [28] 0.975 | [29] 0.998 | [30] 0.992 | [31] 0.972 | [3] 0.985 | [32] 0.987 | [33] 0.994 | [34] 0.959 | [35] 1 | [36] 0.988 | [37] 0.98 | [38] 0.952 | [39] 0.862 | [40] 0.952 | [41] 0.99 | locus YFL029C, strain CAK1, active compounds read low 0.962 | [42] 0.986 | [43] 0.9 | [44] 0.985 | [45] 0.927 | [46] 1.08 | [47] 0.796 | [7] 0.938 | [48] 1 | [49] 1.03 | [50] 1.02 | [51] 0.978 | [52] 1.02 | [53] 1 | [54] 0.973 | [55] 0.991 | [56] 0.875 | [57] 0.998 | [58] 0.98 | [59] 0.971 | locus YKL101W, strain HSL1, active compounds read low 0.963 | [60] 0.985 | [61] 0.981 | [62] 1.07 | [63] 0.976 | [64] 0.963 | [65] 0.974 | [66] 0.982 | [67] 0.977 | [68] 0.99 | [69] 0.997 | [70] 0.991 | locus YNL161W, strain CBK1, active compounds read low 0.991 | [71] 1.02 | [72] 0.994 | [73] 0.985 | [74] 0.897 | locus YOL078W, strain AVO1, active compounds read low 0.99 | [75] 0.975 | [76] 0.964 | [77] 0.928 | [78] 1.02 | [79] 0.992 | [80] 0.955 | [81] 0.951 | [82] 0.923 | [83] 0.984 | [84] 1.01 | [85] 0.988 | [86] 1 | [87] 0.998 | [88] 1 | [89] 0.987

O=C(Nc1ccccc1SCc1cccc(C(F)(F)F)c1)c1c(F)cccc1Cl
inactive: [1] 1 | [2] 1.03 | [3] 1 | [4] 1.01 | [5] 1.03 | [6] 1.02 | [7] 1.01 | [8] 0.998 | locus YJL187C, strain SWE1, active compounds read low 1.02 | [9] 0.988 | [10] 0.998 | [11] 1.04 | [12] 1.01 | [13] 0.986 | [14] 0.984 | [15] 1 | [16] 1.02 | [17] 0.991 | [18] 1.02 | [19] 1.04 | [20] 1.02 | [21] 0.984 | locus YOL006C, strain TOP1, active compounds read low 0.963 | [22] 1.02 | [23] 1.01 | [24] 0.942

N#CCC(=O)c1cccc(CSc2ccccc2Cl)c1
inactive: [25] 0.896 | [26] 0.944 | [27] 0.954 | [28] 0.967 | [29] 0.971 | [30] 0.982 | [31] 0.972 | [3] 0.974 | [32] 0.966 | [33] 0.977 | [35] 0.976 | [36] 0.987 | [37] 0.964 | [41] 0.983 | [42] 0.982 | [44] 0.965 | [47] 1.03 | [50] 0.992 | [51] 0.968 | [53] 1.04 | [55] 0.987 | [58] 0.937 | [60] 0.978 | [64] 1 | [66] 0.976 | [67] 0.812 | [68] 0.973 | [71] 0.584 | [72] 0.966 | [73] 0.961 | [74] 1.04 | [79] 0.969 | [83] 0.966 | [85] 0.972 | [86] 0.996 | [87] 0.968 | [88] 0.971 | [89] 0.973
active: [34] 0.617 | [38] 0.417 | [39] 0.243 | [40] 0.639 | [43] 0.31 | [45] 0.456 | [46] 0.473 | [7] 0.114 | [48] 0.209 | [49] 0.293 | [52] 0.213 | [54] 0.42 | [56] 0.313 | [57] 0.353 | [59] 0.59 | [61] 0.529 | [62] 0.56 | [63] 0.512 | [65] 0.405 | [69] 0.319 | [70] 0.437 | [75] 0.382 | [76] 0.553 | [77] 0.504 | [78] 0.43 | [80] 0.189 | [81] 0.21 | [82] 0.162 | [84] 0.343
